According to publication PMC7862700, “An all-to-all approach to the identification of sequence-specific readers for epigenetic DNA modifications on cytosine”:

Tests used:
Test in all cases: DAPPL (digital affinity profiling via proximity ligation, sequencing); 10 mM Tris-HCl pH 7.5, 50 mM NaCl, 1 mM DTT, 4% glycerol, room temperature, 30 min; GST-TFs on glutathione beads, 16-mer random dsDNA library, 0.1% formaldehyde crosslink after washing; high values mean tight binding
Conditions in all cases: protein: recombinant; tags: N-terminal GST; dsDNA, one strand shown
ERF = molecular target: T1, ERF (Homo sapiens, UniProt P50548 1-548)
T1 sequence: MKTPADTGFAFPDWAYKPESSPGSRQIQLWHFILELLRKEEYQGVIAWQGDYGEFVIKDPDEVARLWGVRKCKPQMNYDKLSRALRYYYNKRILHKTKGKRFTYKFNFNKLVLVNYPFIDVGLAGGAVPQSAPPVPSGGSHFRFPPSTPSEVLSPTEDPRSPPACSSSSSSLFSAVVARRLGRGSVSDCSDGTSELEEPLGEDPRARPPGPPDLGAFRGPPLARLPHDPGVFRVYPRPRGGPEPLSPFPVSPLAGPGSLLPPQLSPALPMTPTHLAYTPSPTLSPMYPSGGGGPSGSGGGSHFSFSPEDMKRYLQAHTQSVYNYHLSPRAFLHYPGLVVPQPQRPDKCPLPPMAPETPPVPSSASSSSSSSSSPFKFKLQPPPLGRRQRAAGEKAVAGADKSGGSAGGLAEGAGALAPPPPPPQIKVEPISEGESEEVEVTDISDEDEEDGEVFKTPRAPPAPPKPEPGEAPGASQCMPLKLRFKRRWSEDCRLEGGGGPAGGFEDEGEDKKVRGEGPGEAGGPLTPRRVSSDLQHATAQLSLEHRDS
Method in brief: (§1)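 Yeast served to express human transcription factors as GST fusions, which were then captured on glutathione beads and labelled with DNA barcodes. Pooled with a tag-only sample, they were incubated with 200 nmole of a 16-mer random double-stranded DNA library for 30 min at room temperature in Tris/NaCl/DTT/glycerol buffer, washed, crosslinked with 0.1% formaldehyde, ligated by proximity, amplified by PCR and sequenced. Dividing each hexamer's read frequency for a factor by its frequency for the tag-only sample gives the binding signal.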

ETV3L = molecular target: T2, ETV3L (Homo sapiens, UniProt Q6ZN32 1-361)
T2 sequence: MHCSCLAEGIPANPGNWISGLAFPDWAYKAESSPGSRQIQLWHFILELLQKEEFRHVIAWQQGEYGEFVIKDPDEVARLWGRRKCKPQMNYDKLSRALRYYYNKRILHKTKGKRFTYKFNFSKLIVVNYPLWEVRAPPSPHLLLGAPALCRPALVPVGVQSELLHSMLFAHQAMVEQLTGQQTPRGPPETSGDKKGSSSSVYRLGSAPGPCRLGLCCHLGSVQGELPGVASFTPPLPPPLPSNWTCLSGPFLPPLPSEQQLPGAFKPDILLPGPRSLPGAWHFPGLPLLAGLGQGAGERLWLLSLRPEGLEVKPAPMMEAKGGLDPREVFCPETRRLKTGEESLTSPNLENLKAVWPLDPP
Method in brief: as §1

ETS2 = molecular target: T3, ETS2 (Homo sapiens, UniProt P15036 1-469)
T3 sequence: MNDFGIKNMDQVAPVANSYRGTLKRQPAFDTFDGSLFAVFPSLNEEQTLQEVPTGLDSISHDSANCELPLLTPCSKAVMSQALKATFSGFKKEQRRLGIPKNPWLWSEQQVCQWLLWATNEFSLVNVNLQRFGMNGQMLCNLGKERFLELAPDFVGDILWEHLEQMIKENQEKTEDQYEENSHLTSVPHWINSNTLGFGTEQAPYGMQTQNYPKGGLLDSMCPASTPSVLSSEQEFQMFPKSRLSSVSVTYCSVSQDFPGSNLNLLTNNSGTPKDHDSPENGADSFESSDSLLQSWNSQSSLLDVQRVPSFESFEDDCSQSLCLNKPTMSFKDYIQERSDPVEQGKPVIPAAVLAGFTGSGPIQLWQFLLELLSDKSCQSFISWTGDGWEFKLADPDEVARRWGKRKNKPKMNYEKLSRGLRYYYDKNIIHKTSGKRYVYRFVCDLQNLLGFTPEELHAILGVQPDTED
Method in brief: as §1

SPDEF = molecular target: T4, SPDEF (Homo sapiens, UniProt O95238 1-335)
T4 sequence: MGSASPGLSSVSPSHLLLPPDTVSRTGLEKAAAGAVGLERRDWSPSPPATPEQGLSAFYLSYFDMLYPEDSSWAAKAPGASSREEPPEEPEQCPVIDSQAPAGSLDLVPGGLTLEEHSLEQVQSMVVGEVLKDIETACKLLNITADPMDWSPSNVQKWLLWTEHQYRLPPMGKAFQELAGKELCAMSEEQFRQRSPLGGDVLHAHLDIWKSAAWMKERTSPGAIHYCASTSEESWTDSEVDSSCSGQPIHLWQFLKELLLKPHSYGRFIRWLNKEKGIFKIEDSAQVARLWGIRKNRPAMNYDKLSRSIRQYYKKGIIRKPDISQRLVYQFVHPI
Method in brief: as §1

ETV7 = molecular target: T5, ETV7 (Homo sapiens, UniProt Q9Y603 1-341)
T5 sequence: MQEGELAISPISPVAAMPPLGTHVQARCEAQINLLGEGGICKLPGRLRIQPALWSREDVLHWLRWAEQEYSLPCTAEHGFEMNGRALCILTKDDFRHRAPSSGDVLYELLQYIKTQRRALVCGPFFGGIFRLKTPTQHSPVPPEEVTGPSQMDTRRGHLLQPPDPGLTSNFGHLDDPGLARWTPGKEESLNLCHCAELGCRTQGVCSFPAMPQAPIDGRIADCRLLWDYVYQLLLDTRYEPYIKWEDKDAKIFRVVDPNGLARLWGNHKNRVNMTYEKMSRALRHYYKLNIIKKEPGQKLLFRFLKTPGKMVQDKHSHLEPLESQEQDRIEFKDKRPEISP
Method in brief: as §1

ELF5 = molecular target: T6, ELF5 (Homo sapiens, UniProt Q9UKW6-2 1-255)
T6 sequence: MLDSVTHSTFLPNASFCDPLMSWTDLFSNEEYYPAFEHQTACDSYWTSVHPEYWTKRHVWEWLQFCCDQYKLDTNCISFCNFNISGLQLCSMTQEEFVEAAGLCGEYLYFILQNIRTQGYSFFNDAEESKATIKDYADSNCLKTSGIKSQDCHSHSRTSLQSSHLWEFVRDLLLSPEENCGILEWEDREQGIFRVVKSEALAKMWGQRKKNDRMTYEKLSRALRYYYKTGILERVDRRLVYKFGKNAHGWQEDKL
Method in brief: as §1

ETV3 = molecular target: T7, ETV3 (Homo sapiens, UniProt P41162-2 1-143)
T7 sequence: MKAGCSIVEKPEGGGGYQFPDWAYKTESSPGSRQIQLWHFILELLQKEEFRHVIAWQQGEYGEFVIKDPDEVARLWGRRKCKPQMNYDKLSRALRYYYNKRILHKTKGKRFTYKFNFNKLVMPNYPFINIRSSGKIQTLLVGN
Method in brief: as §1

ETV6 = ETV6 (Homo sapiens, UniProt P41212 1-452)
Method in brief: as §1

ETV6, sequence (P41212 whole entry): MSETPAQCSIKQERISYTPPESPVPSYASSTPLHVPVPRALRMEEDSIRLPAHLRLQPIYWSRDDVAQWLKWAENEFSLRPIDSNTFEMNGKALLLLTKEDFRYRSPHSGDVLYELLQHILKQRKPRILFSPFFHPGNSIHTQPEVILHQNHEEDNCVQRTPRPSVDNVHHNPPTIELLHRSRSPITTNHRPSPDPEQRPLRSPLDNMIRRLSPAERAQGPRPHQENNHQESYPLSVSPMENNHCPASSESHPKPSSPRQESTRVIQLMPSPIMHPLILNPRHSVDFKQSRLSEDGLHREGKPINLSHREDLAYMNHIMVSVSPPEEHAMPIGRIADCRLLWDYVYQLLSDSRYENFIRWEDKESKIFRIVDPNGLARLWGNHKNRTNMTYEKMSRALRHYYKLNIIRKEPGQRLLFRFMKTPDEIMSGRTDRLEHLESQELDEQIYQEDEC

Sequence	binding signal (ERF)	binding signal (ETV3L)	binding signal (ETS2)	binding signal (SPDEF)	binding signal (ETV7)	binding signal (ELF5)	binding signal (ETV3)	binding signal (ETV6)
TTATGA	1.23 fold enrichment (6-mer frequency, TF over GST control)	1.22 fold enrichment (6-mer frequency, TF over GST control)	1.13 fold enrichment (6-mer frequency, TF over GST control)	1.13 fold enrichment (6-mer frequency, TF over GST control)	1.12 fold enrichment (6-mer frequency, TF over GST control)	1.09 fold enrichment (6-mer frequency, TF over GST control)	1.21 fold enrichment (6-mer frequency, TF over GST control)	1.19 fold enrichment (6-mer frequency, TF over GST control)
TTACCA	1.07 fold enrichment (6-mer frequency, TF over GST control)	1.07 fold enrichment (6-mer frequency, TF over GST control)	1.13 fold enrichment (6-mer frequency, TF over GST control)	1.09 fold enrichment (6-mer frequency, TF over GST control)	1.12 fold enrichment (6-mer frequency, TF over GST control)	1.04 fold enrichment (6-mer frequency, TF over GST control)	1.16 fold enrichment (6-mer frequency, TF over GST control)	1.07 fold enrichment (6-mer frequency, TF over GST control)
CTTGCC	1.33 fold enrichment (6-mer frequency, TF over GST control)	1.31 fold enrichment (6-mer frequency, TF over GST control)	1.3 fold enrichment (6-mer frequency, TF over GST control)	1.44 fold enrichment (6-mer frequency, TF over GST control)	1.54 fold enrichment (6-mer frequency, TF over GST control)	1.29 fold enrichment (6-mer frequency, TF over GST control)	1.33 fold enrichment (6-mer frequency, TF over GST control)	1.08 fold enrichment (6-mer frequency, TF over GST control)
TCCGAT	1.25 fold enrichment (6-mer frequency, TF over GST control)	1.22 fold enrichment (6-mer frequency, TF over GST control)	1.28 fold enrichment (6-mer frequency, TF over GST control)	1.34 fold enrichment (6-mer frequency, TF over GST control)	1.27 fold enrichment (6-mer frequency, TF over GST control)	1.27 fold enrichment (6-mer frequency, TF over GST control)	1.35 fold enrichment (6-mer frequency, TF over GST control)	1.39 fold enrichment (6-mer frequency, TF over GST control)
TATACG	1.39 fold enrichment (6-mer frequency, TF over GST control)	1.15 fold enrichment (6-mer frequency, TF over GST control)	1.37 fold enrichment (6-mer frequency, TF over GST control)	1.39 fold enrichment (6-mer frequency, TF over GST control)	1.39 fold enrichment (6-mer frequency, TF over GST control)	1.35 fold enrichment (6-mer frequency, TF over GST control)	1.3 fold enrichment (6-mer frequency, TF over GST control)	1.23 fold enrichment (6-mer frequency, TF over GST control)
GGCTTC	1.7 fold enrichment (6-mer frequency, TF over GST control)	1.61 fold enrichment (6-mer frequency, TF over GST control)	1.7 fold enrichment (6-mer frequency, TF over GST control)	1.6 fold enrichment (6-mer frequency, TF over GST control)	1.54 fold enrichment (6-mer frequency, TF over GST control)	1.81 fold enrichment (6-mer frequency, TF over GST control)	1.65 fold enrichment (6-mer frequency, TF over GST control)	1.85 fold enrichment (6-mer frequency, TF over GST control)
CTACTT	1.85 fold enrichment (6-mer frequency, TF over GST control)	1.84 fold enrichment (6-mer frequency, TF over GST control)	1.95 fold enrichment (6-mer frequency, TF over GST control)	1.79 fold enrichment (6-mer frequency, TF over GST control)	1.8 fold enrichment (6-mer frequency, TF over GST control)	2 fold enrichment (6-mer frequency, TF over GST control)	1.76 fold enrichment (6-mer frequency, TF over GST control)	2.02 fold enrichment (6-mer frequency, TF over GST control)
ATCTAA	1.2 fold enrichment (6-mer frequency, TF over GST control)	1.19 fold enrichment (6-mer frequency, TF over GST control)	1.2 fold enrichment (6-mer frequency, TF over GST control)	1.11 fold enrichment (6-mer frequency, TF over GST control)	1.22 fold enrichment (6-mer frequency, TF over GST control)	1.17 fold enrichment (6-mer frequency, TF over GST control)	1.24 fold enrichment (6-mer frequency, TF over GST control)	1.17 fold enrichment (6-mer frequency, TF over GST control)
TGCTTC	1.81 fold enrichment (6-mer frequency, TF over GST control)	2.16 fold enrichment (6-mer frequency, TF over GST control)	2.06 fold enrichment (6-mer frequency, TF over GST control)	2.39 fold enrichment (6-mer frequency, TF over GST control)	2.13 fold enrichment (6-mer frequency, TF over GST control)	2.66 fold enrichment (6-mer frequency, TF over GST control)	2.21 fold enrichment (6-mer frequency, TF over GST control)	2.45 fold enrichment (6-mer frequency, TF over GST control)
